High-throughput results as filed in PubChem BioAssay.
An excerpt weighted towards active compounds, which were near 2.8% of everything screened.
Pol kappa inh – blocks human DNA polymerase kappa activity | purified Pol kappa, fluorescent DNA synthesis assay, 10 min | Potency, µM (series often up to 107 µM), without a hit: at the highest dose activity, negative = inhibition, most hits filed as inhibitors | 400,000 compounds, 0.53% hits | AID 588579; further: potency means the concentration at half of the fitted maximal effect; on the % scale 0 is the no-effect control and ±100 the full control effect
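Kinetic fluorescence screen: compound preincubated 15 min RT with 10 nM enzyme; 50 nM substrate (final) initiates; reads at 0/10 min.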
Pol iota inh – DNA polymerase iota (human) inhibition. Q9UNA4. 390,000 compounds, 1% hits. Pol iota fluorescent replication assay, 10 min. AID 588590. Potency, µM (top dose mostly 115 µM), for the others: at the top dose activity, negative = inhibition, hits mostly inhibitors; further: potency means the concentration at half of the fitted maximal effect
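Pol iota at 10 nM preincubated 15 min with compounds at room temperature; reaction started with fluorescent substrate, 50 nM final. Fluorescence read kinetically at 0 and 10 min; buffer-only wells as negative control.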
POLH inh – inhibitors of human DNA polymerase eta; Q9Y253; Potency, µM (titrated, usually from 114 µM), inactives show at the highest dose activity change, negative = inhibition, usual class: inhibitors; recombinant Pol eta, fluorescent DNA replication assay; 390,000 compounds, 1.2% hits; further: potency means the concentration at half of the fitted maximal effect; on the % scale 0 is the no-effect control and ±100 the full control effect
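Fluorescent replication assay: 50 nM final substrate added after a 15 min room-temperature compound preincubation with 10 nM enzyme. Signal taken at 0 min and again at 10 min.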
WRN inhibitor – blocks human WRN helicase | AID 651768 | 360,000 compounds, 0.46% hits | WRN helicase unwinding, fluorescent forked duplex, kinetic | Potency, µM (titrated, usually from 114 µM), for the others: top-dose activity change, negative = inhibition, most hits filed as inhibitors | Q14191; further: potency means the concentration at half of the fitted maximal effect; on the % scale 0 is the no-effect control and ±100 the full control effect; nearly all actives have a fitted effect of over 55% in size
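WRN at 20 nM final was preincubated with compound for 15 min at room temperature; reaction started with 100 nM forked duplex oligonucleotide carrying fluorophore and quencher plus 2 mM ATP (final). Unwinding followed kinetically by red fluorescence (ex 525/em 598 nm).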
PI5P4K alpha inh – PI5P4K alpha (human) kinase inhibition | PI5P4Kalpha enzyme, ADP-Glo luminescence, 60 min; active compounds read low | max response, % | 330,000 compounds, 1.2% hits | AID 652105; active means max response of -50% or lower; inconclusive means between -30% and -50%; inactive means -30% or higher; further: value at the top dose of about 77 µM; on the % scale 0 is the no-effect control and ±100 the full control effect
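Luminescence from ADP-Glo served as readout of PI5P4Kalpha activity in a qHTS format. Reaction: enzyme, substrate, compound, ATP at 5 microM final, 60 min at RT.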
Pol beta inh – DNA polymerase beta (human) inhibition; Pol beta primer extension/strand displacement, fluorescence kinetic; Potency, µM (highest dose often 114 µM), for inactives: at the highest dose activity change, negative = inhibition, hits mostly inhibitors; 340,000 compounds, 1.3% hits; AID 485314; further: potency means the concentration at half of the fitted maximal effect; on the % scale 0 is the no-effect control and ±100 the full control effect
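Enzyme-only controls used 10 nM Pol beta; buffer lacking enzyme served as negative control. Compound preincubated 15 min, then 50 nM substrate added; 0 and 10 min reads at room temperature.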
Starred values were filed as active, the others as inactive; u = inconclusive; x = no result given; [ ] = remark or other dose. Unless noted, the call rests on the fitted dose curve; in most records, active means well fitted curve in the direction sought with a large enough effect; inconclusive means small, poorly fitted or top-dose-only effect, or another doubt; inactive means no such curve, though single readings can be large; an effect the other way counts as inactive or inconclusive.

SMILES | Pol kappa inh | Pol iota inh | POLH inh | WRN inhibitor | PI5P4K alpha inh | Pol beta inh
Cc1ccc(CNC(=O)Cc2ccc(-n3cccc3)cc2)cc1 | -2.4% | -12.7% | u | -6.6% | -4.4 | u
OC1COC(O)C(O)C1O (centres undefined) | 1.3% | -24.9% | -5.8% | -3.4% | 0.4 | x
CCOc1cc(/C=C\c2nc(O)c([N+](=O)[O-])c(=O)[nH]2)ccc1OC(C)CC (centres undefined) | -1.9% | u | -0.7% | -17.2% | u | 2.7%
CCC1(c2ccccc2)NC(=O)N(CC(=O)Nc2cc(S(=O)(=O)N3CCCCCC3)ccc2OC)C1=O (centres undefined) | -8.8% | 21.0% | -29.5% | 3.2% | 5.0 | x
Cc1c(C2(c3cc(C(C)C)c(O)c(Br)c3C)OS(=O)(=O)c3ccccc32)cc(C(C)C)c(O)c1Br | -27.1% | u | x | x | x | x
O=C(NNC(=O)c1ccc(NC(=O)c2ccccc2)cc1)Nc1ccccc1 | u | 39.8µM* | u | -31.2% | 6.8 | 11.2µM*
O=C(CCCCCNC(=O)c1ccccc1)N/N=C/c1ccco1 | -14.1% | u | -4.6% | -17.0% | -11.4 | 15.8µM*
COc1cc2c(NC3CCN(C(C)C)CC3)nc(N3CCCN(C)CC3)nc2cc1OCCCN1CCCC1 | -33.9% | u | x | x | x | x
Cc1cc(NC(=O)c2cc(-c3ccccc3)on2)n(-c2ccccc2)n1 | -4.2% | -17.5% | 2.2% | -8.5%[57.1 µM] | x | -13.1%
CCOc1ccc(N=C2NC(=O)S/C2=C\c2ccc(N(C)C)cc2)cc1 | -4.9% | u | 79.4µM* | u | x | 3.0%
C=CCn1c(SCC(=O)N2CCCC2)nc2scc(-c3cccs3)c2c1=O | -7.7% | 16.5% | u | -22.8% | 1.0 | -4.4%
COC(=O)c1sc(N)c(C(=O)OC)c1COC(=O)C1CC(=O)N(Cc2ccco2)C1 (centres undefined) | -6.7% | u | 79.4µM* | u | x | 11.2µM*
NS(=O)(=O)c1ccc(CNC(=O)/C=C/c2cccc(Cl)c2)cc1 | -5.9% | 11.4% | -12.0% | -3.7% | 15.7 | 24.1%
COc1ccc(CNC(=O)c2cc3cc4ccc(C)cc4nc3o2)cc1 | -1.5% | 12.0% | -14.7% | x | x | -1.5%
COc1cc(NS(=O)(=O)c2ccc(-c3cc(C)no3)cc2)cc(OC)c1 | 1.1% | 12.0% | -14.3% | x | x | 2.7%
Cc1ccc(C(C[N+](=O)[O-])c2c(C)[nH]n(-c3ccccc3)c2=O)cc1 (centres undefined) | 2.1% | 1.12µM* | -9.3% | u | 3.9 | 28.5%
CCOc1ccccc1C(O)C1=CC(=O)c2ccccc2C1=O (centres undefined) | u | 6.31µM* | 3.16µM* | u | u | x
Clc1ccccc1COc1ccc(/C=N/n2cnnc2)cc1 | -24.2% | 9.9% | -0.7% | -16.2%[57.1 µM] | -0.4 | 31.6µM*
Cc1c(NS(=O)(=O)c2cccc(C(=O)NCc3ccco3)c2)c(=O)n(-c2ccccc2)n1C | -36.1% | 35.5µM* | u | u | -15.6 | x
CN(C)c1ccc(/C=C/c2ccc3cc(F)ccc3n2)cc1 | 9.3% | 3.5% | x | x | x | x
O=Cc1ccccc1C=O | 23.8µM* | x | x | x | x | x
Cc1ccc(C)c(NC(=O)C2(C)CCN2C(=O)C(C)C)c1 (centres undefined) | x | x | x | 1.5% | 0.9 | x
CC12CCC(C(=O)NCc3ccccc3)(OC1=O)C2(C)C (centres undefined) | 0.0% | 12.2% | 4.4% | 2.4% | 0.0 | 1.5%
CCN(CC)C(=O)C1CCCN(c2ncnc3c2nc2n3CCCCC2)C1 (centres undefined) | -4.9% | 5.0% | 2.0% | x | x | 3.9%
COc1cc(N2C(=O)C=CC2=O)ccc1N1C(=O)C=CC1=O | 39.8µM* | 39.8µM* | 25.1µM* | 20µM* | -68.2* | x
CN(c1ccccc1)S(=O)(=O)c1cc(C(=O)OCC(=O)c2c(N)n(C)c(=O)n(C)c2=O)ccc1Cl | -1.8% | 49.0% | -11.0% | 1.1% | -2.0 | x
CC1CCN(S(=O)(=O)c2ccc3c(c2)CCC(=O)N3CC(=O)Nc2cccc(C#N)c2)CC1 | -7.7%[60.1 µM] | u | 79.4µM* | x | x | 50.1µM*
O=C(COc1ccccc1)N/N=C/c1ccc([N+](=O)[O-])o1 | u | u | u | -30.7% | -55.1* | -4.1%
